# Measurements: PubChem BioAssay AID624156 (Broad Institute, 2012)
# Out of some 46,000 compounds screened, about 900 (2%) were called active. Roughly 1% stayed inconclusive and do not appear here. No stated cut-off is given here; in the data, active means ROS induction above about 79% (passing the limit was not always enough); inconclusive means no clear call, values can overlap the other calls. For the sample, actives were picked, then their nearest neighbours and some compounds at random.
# Test: ROS inducers in U2OS cancer cells, primary screen, cell-based, H2DCF-DA fluorescence (AID 624156);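 further: 0% = DMSO vehicle median and 100% = reference compound median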
# Settings: at 10 µM, stronger effect = higher value
row,Compound,ROS induction (% of piperlongumine)
1,C[C@@H]1CN([C@H](C)CO)C(=O)c2cc(NS(=O)(=O)c3ccc(F)cc3)ccc2O[C@H]1CN(C)C(=O)Nc1cccc2ccccc12,6.38% (inactive)
2,CCCN(c1ccccc1OC)S(=O)(=O)c1cc(Br)cnc1N,1.12% (inactive)
3,COC(=O)[C@]1(Cc2ccccc2CN=[N+]=[N-])N=C(c2ccc(OCCCO)cc2)O[C@@H]1c1ccccc1CN=[N+]=[N-],86.1% (active)
4,CC1CCCC(C)N1C(=O)c1cc2c(s1)-c1ccccc1OC2 (stereo not given),-1.02% (inactive)
5,O=C(CCCCC(=O)N/N=C/c1ccc[nH]1)NO,-11.8% (inactive)
6,C[C@H](CO)N1C[C@H](C)[C@H](CN(C)C(=O)Nc2ccc(C(F)(F)F)cc2)Oc2ccc(NS(=O)(=O)c3cn(C)cn3)cc2CC1=O,125% (active)
7,C=CCNC(=O)[C@H]1[C@@H]2C(=O)O[C@@H](c3ccccc3)[C@@H](c3ccccc3)N2[C@@H](c2ccccc2OCCO)[C@]12C(=O)N(C(=O)OCCOC)c1ccc(C#Cc3ccc(OC)cc3)cc12,15.7% (inactive)
8,O=C(CN(Cc1ccc(Cl)cc1Cl)S(=O)(=O)c1ccccc1)N1CCCC1,-2.84% (inactive)
9,CO[C@H]1O[C@H](CO)[C@@H](OC(=O)Nc2ccccc2-c2ccccc2)[C@H](OC(=O)Nc2ccccc2)[C@H]1OC(=O)Nc1ccccc1,132% (active)
10,CC(=O)Nc1ccc(NC(=O)CN(c2ccccc2Br)S(C)(=O)=O)cc1,-14% (inactive)
11,CCC(=O)Nc1ccccc1C(=O)Nc1ccccc1,10.3% (inactive)
12,NS(=O)(=O)c1ccc(CCNC2=CC(=O)OC23CCCCC3)cc1,-9.03% (inactive)
13,O=[N+]([O-])c1ccc(NCCNc2nc3ccccc3nc2N2CCOCC2)cc1,61% (inactive)
14,Cc1ccc(-n2c(SCC(=O)Nc3cccc(C)c3C)nc3ccccc3c2=O)cc1,-0.837% (inactive)
15,C[C@H](CO)N1C[C@H](C)[C@H](CN(C)C(=O)Nc2ccc3c(c2)OCO3)Oc2ncc(C#Cc3cccc(F)c3)cc2C1=O,93.9% (active)
16,COc1ccc(CNCC2(c3ccccc3)CCCC2)cc1,4.91% (inactive)
17,CC1CC(NC(=S)N(C)C)CC(C)(C)C1 (stereo not given),-10.5% (inactive)
18,C[C@H](CO)N1C[C@H](C)[C@@H](CN(C)C(=O)Nc2ccc3c(c2)OCO3)Oc2c(cccc2N(C)C)C1=O,6.93% (inactive)
19,C[C@H]1CN([C@@H](C)CO)C(=O)Cc2cc(NC(=O)Nc3ccc4c(c3)OCO4)ccc2O[C@H]1CN(C)Cc1ccc(C(=O)Nc2ccccc2N)cc1,29.3% (inactive)
20,CC(C)CC(C(=O)O)N1C(=O)c2ccccc2C1=O (stereo not given),-9.51% (inactive)

row,Compound,ROS induction (% of piperlongumine)
1,O=c1c2ccccc2nc(SCc2cccc(F)c2)n1C1CC1,17.8% (inactive)
2,O=C1c2ccccc2S(=O)c2ccccc2S(=O)(=O)N1Cc1ccccc1 (stereo not given),205% (active)
3,C[C@@H]1CN([C@H](C)CO)C(=O)Cc2cc(NC(=O)Nc3ccccc3)ccc2O[C@H]1CN(C)Cc1ccc(Cl)c(Cl)c1,13.3% (inactive)
4,C[C@@H]1CN([C@H](C)CO)C(=O)Cc2cc(NC(=O)Cc3cn(C)c4ccccc34)ccc2O[C@@H]1CN(C)S(=O)(=O)c1ccccc1,18.9% (inactive)
5,COc1ccc(NS(=O)(=O)c2ccc3c4c(cccc24)C(=O)S3)cc1,35.7% (inactive)
6,CCN(Cc1ccccc1)S(=O)(=O)c1cc(Cl)ccc1Cl,29.9% (inactive)
7,C[C@@H]1CN([C@H](C)CO)C(=O)c2cccc(NC(=O)c3nc4ccccc4s3)c2O[C@H]1CN(C)Cc1ccccc1,10.3% (inactive)
8,Cc1ccc(C(=O)N/C(=C\c2ccccc2)C(=O)Nc2c(C)n(C)n(-c3ccccc3)c2=O)cc1,0.477% (inactive)
9,COC(=O)C(CC#Cc1ccc2c(c1)[C@]1(C(=O)N2)[C@H](c2ccc(O)cc2)N2[C@H](c3ccccc3)[C@H](c3ccccc3)OC(=O)[C@H]2[C@@H]1C(=O)NC[C@H](O)c1ccccc1)C(=O)OC,16.4% (inactive)
10,COc1ccc(NC(=O)N(C)C[C@@H]2Oc3ncc(-c4cccc(OC)c4)cc3C(=O)N([C@H](C)CO)C[C@@H]2C)cc1,69.6% (inactive)
11,O=C(COC(=O)c1cc2ccccc2cc1O)c1ccc(OCc2ccccc2)cc1,6.42% (inactive)
12,Cc1cccc(N2CCN(C(=O)CCn3c(=S)[nH]c4cc5c(cc4c3=O)OCO5)CC2)c1C,8.61% (inactive)
13,CCCNC(=O)Cn1c(=O)c2cccn2c2ccccc21,-9.02% (inactive)
14,C[C@@H]1CCCCO[C@H](CN(C)Cc2ccncc2)[C@@H](C)CN([C@H](C)CO)C(=O)c2cc(NS(C)(=O)=O)ccc2O1,-7.81% (inactive)
15,Cc1nn(C)cc1C(=O)c1ccccc1,36.5% (inactive)
16,O=C(Nc1ccccc1Cl)c1ccccc1S(=O)(=O)c1ccccc1[N+](=O)[O-],134% (active)
17,Brc1ccc(/C=N/n2cnnc2SCc2ccccc2)cc1,2.37% (inactive)
18,COCCOC(=O)N1C(=O)[C@@]2(c3cc(C#CCC(C(=O)OC)C(=O)OC)ccc31)[C@H](c1ccc(OCCO)cc1)N1[C@H](c3ccccc3)[C@H](c3ccccc3)OC(=O)[C@H]1[C@@H]2C(N)=O,166% (active)
19,Cc1ccc(CNC(=O)c2nc3c(nnn3Cc3ccco3)c(=O)[nH]2)cc1,27.5% (inactive)
20,C[C@@H]1CN([C@H](C)CO)C(=O)c2cc(NS(=O)(=O)c3cccs3)ccc2O[C@H]1CN(C)Cc1ccncc1,26% (inactive)
